Results on 16 molecules are retold here after PubChem BioAssay.

In assay [1] the test system is TRPC4 beta (transient receptor potential cation channel C4), mouse. The assay is described as follows: activators of mouse TRPC4 channel, confirmation, cell-based, Fluo4 calcium, HEK293 TRPC4beta/mu-opioid, duplicates, 10 µM (AID 2426). As to conditions: Fluo4 calcium fluorescence, at 10 µM; hits give high values.
Assay [2] deals with transient receptor potential cation channel C4 beta (TRPC4), mouse. In words: activators of mouse TRPC4 channel, confirmation, cell-based, second round, Fluo4, HEK293 TRPC4beta/mu-opioid, 1 µM (AID 2461;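 active means primary screen active and over 50% activation in each of two duplicate runs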). As to conditions: Fluo4 calcium fluorescence, at 1 µM; hits give high values.
In assay [3] the test system is TRPC4 (transient receptor potential cation channel C4 beta), mouse. In words: positive allosteric modulators of mouse TRPC4, confirmation, cell-based, second round, Fluo-4, HEK293 TRPC4beta/mu-opioid, 1 µM (AID 2554;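 active means primary screen hit whose fluorescence ratio, in both repeats, exceeds the weak agonist control mean by 3 SD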). As to conditions: DAMGO EC20, Fluo-4 calcium flux, at 1 µM; hits give high values. (In general: A change in cytosolic calcium serves as a functional read-out for many receptors and channels.)

The subject of assay [4] is TRPC4 beta (transient receptor potential cation channel C4), mouse. The assay is described as follows: positive allosteric modulators of mouse TRPC4, confirmation, cell-based, Fluo-4, HEK293 TRPC4beta/mu-opioid (AID 2555;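 active means primary screen hit whose calcium fluorescence ratio, in both repeats, exceeds the weak agonist control mean by 3 SD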). As to conditions: DAMGO EC20, Fluo-4 calcium flux, at 10 µM; hits give high values.
The target of assay [5] is Short transient receptor potential channel 4 (Mus musculus) (UniProt Q9QUQ5). The assay is described as follows: inhibitors of mouse TRPC4 channel, confirmation, cell-based, Fluo4, HEK293 TRPC4beta/mu-opioid (AID 2636;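 active means calcium signal cut by more than 3 SD below the full-agonist control yet still positive, in both repeats and the earlier primary screen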). The note with it: DAMGO, Fluo4 calcium flux, at 10 µM; hits give high values.
Short transient receptor potential channel 4 (Mus musculus), sequence (Q9QUQ5 whole entry, looked up): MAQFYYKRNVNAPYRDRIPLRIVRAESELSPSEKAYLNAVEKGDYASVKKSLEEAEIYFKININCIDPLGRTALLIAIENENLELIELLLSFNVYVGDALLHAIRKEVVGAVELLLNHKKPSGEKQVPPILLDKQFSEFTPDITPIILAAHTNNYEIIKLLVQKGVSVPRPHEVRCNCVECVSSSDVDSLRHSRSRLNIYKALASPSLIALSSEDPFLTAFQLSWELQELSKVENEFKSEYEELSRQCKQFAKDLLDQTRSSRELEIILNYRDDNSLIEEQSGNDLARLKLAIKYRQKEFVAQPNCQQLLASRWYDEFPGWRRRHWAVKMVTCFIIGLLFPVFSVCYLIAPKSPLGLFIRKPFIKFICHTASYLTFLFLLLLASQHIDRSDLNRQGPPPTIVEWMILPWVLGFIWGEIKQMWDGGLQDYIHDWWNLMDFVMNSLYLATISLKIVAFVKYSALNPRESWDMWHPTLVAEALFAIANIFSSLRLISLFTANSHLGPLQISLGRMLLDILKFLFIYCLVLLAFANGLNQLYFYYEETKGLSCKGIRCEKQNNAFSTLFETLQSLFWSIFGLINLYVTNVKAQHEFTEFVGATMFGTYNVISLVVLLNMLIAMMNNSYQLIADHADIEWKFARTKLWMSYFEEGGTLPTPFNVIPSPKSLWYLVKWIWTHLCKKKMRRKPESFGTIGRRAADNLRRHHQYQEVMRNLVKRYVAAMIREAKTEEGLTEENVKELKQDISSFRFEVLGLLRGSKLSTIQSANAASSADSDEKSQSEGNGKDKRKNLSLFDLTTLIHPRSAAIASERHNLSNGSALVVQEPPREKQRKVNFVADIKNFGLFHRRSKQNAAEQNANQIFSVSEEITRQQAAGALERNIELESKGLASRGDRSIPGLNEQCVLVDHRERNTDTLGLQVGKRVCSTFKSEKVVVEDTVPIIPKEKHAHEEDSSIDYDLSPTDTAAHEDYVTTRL
Assay [6] has the same target. The assay is described as follows: inhibitors of mouse TRPC4 channel, confirmation, cell-based, second round, Fluo4, HEK293 TRPC4beta/mu-opioid, 1 µM (AID 2637;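 active means calcium signal ratio cut to more than 3 SD under the fully stimulated control mean yet still positive, in both repeats and the primary screen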;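 on inhibition: percent of integrated ratio relative to wells lacking test compound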). As to conditions: Fluo4 calcium flux, DAMGO, at 1 µM; hits give high values.
Assay [7] has the same target. The assay is described as follows: mouse TRPC4 channel activators, dose response, cell-based, HEK293 TRPC4/mu-opioid, Fluo-4 calcium (AID 434937;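 active means primary screen activator hit with a dose response curve and TRPC4 channel activation at any tested dose; inactive means no activation, no dose response, or not a primary hit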).
For assay [8] the target is unchanged. The assay is described as follows: TRPC4 positive allosteric modulators, dose response, cell-based, HEK293 TRPC4/mu-opioid, Fluo-4 calcium, EC20 DAMGO (AID 434941;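 active means earlier screen potentiator hit that boosts the TRPC4 ion channel at some dose, with a dose response; inactive means no potentiation, no dose response, or not a prior hit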;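 further: calcium entry triggered by an EC20 dose of DAMGO at the co-expressed mu-opioid receptor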).
Assay [9] has as its target Short transient receptor potential channel 6 (Mus musculus) (UniProt Q61143). The assay is described as follows: inhibition of mouse TRPC6 channel, confirmation, selectivity assay for TRPC4 inhibitor project, cell-based, HEK293, membrane potential dye, duplicate (AID 434948;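 active means active in primary screen and both duplicates, each dropping signal beyond three positive-control SD with fluorescence still positive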). As to conditions: HEK293 TRPC6, membrane potential dye fluorescence, at 10 µM, stimulated with maximal-effect acetylcholine; hits give high values.

Assay [10] shares this target. The assay is described as follows: activation of mouse TRPC6 channel, confirmation, selectivity assay for TRPC4 activator project, cell-based, HEK293, membrane potential dye, duplicate (AID 434950;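 active means membrane potential signal rise above negative control mean plus 3 SD in both duplicates, also active in the earlier TRPC4 screen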). As to conditions: HEK293 TRPC6, membrane potential fluorescence, at 10 µM; hits give high values.
For assay [11] the target is unchanged. In words: TRPC6 potentiation by TRPC4 potentiator hits, confirmation, selectivity assay for TRPC4 potentiator project, HEK293 cells, membrane potential dye, duplicate (AID 434952;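 active means compound raising the membrane signal above positive-control mean plus 3 SD in both repeats, and a primary screen hit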). As to conditions: HEK293 TRPC6, membrane potential dye fluorescence, at 10 µM, maximal acetylcholine added after compound; hits give high values.
In assay [12] the target is Short transient receptor potential channel 4 (Mus musculus) (UniProt Q9QUQ5). In words: calcium flux activators in TRPC4/5HT1a cells, counter-screen for TRPC4 activator project, cell-based, second counter screen, HEK293 TRPC4/5HT1a, Fluo-4 (AID 434977;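 active means calcium signal rise above buffer-control mean plus 5 SD in both duplicates, and also a hit in the primary screen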). As to conditions: Fluo-4 calcium flux, at 10 µM; hits give high values.
The nature of assay [13]: calcium flux inhibitors in TRPC4/5HT1a cells, confirmation, counter-screen for TRPC4 inhibitor project, cell-based, second counter screen, HEK293 TRPC4/5HT1a, Fluo-4 (AID 434978;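 active means primary screen active whose calcium signal fell more than 3 SD beyond the full-serotonin control mean in both duplicate plates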;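 on outcome: serotonin given first at submaximal then at maximal dose after compound preincubation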). As to conditions: Fluo-4 calcium flux, at 10 µM, serotonin added to trigger calcium flux; hits give high values.
For assay [14], the system named is TRPC4 (mouse), co-expressed with 5HT1a in HEK293. The assay is described as follows: calcium flux potentiators in TRPC4/5HT1a cells, confirmation, counter-screen for TRPC4 potentiator project, cell-based, second counter screen, HEK293 TRPC4/5HT1a, Fluo-4 (AID 434979;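 active means signal rise over 3 SD above mean of control wells given weak agonist, in both repeats and first screen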). The note with it: Fluo-4 calcium flux, at 10 µM, serotonin added at its EC20 dose; hits give high values.

Assay [15] is described as follows: calcium flux activation in mu-opioid HEK293 cells, confirmation, counter-screen for TRPC4 activator project, cell-based, HEK293 mu-opioid receptor line (AID 449723;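 active means hit in primary screen, with calcium signal over 5 SD above buffer well mean in both duplicates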;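 further: counter screen cells carry the mu-opioid receptor alone and lack TRPC4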). The note with it: Fluo-4 calcium fluorescence, at 10 µM; hits give high values.
Assay [16] is described as follows: calcium flux enhancement in mu-opioid HEK293 cells, confirmation, counter-screen for TRPC4 allosteric potentiator project, cell-based, HEK293 mu-opioid receptor line (AID 449724;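 active means calcium signal rise more than 3 SD above the low-dose agonist control mean, in both duplicate plates and the primary screen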;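 further: HEK293 cells carrying mu-opioid receptor only with no TRPC4 channel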). As to conditions: Fluo-4 calcium flux, at 10 µM, compound added before EC20 DAMGO stimulus; hits give high values.

For some of these results: Entries with a potency or affinity are not part of this list. Active and inactive are the calls of the source.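 How the source made its calls, unless noted: active means fluorescence ratio normalized to control raised more than 50% in primary screen plus both repeat runs; inactive means the rest.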

Short transient receptor potential channel 6 (Mus musculus), sequence (Q61143 whole entry, looked up): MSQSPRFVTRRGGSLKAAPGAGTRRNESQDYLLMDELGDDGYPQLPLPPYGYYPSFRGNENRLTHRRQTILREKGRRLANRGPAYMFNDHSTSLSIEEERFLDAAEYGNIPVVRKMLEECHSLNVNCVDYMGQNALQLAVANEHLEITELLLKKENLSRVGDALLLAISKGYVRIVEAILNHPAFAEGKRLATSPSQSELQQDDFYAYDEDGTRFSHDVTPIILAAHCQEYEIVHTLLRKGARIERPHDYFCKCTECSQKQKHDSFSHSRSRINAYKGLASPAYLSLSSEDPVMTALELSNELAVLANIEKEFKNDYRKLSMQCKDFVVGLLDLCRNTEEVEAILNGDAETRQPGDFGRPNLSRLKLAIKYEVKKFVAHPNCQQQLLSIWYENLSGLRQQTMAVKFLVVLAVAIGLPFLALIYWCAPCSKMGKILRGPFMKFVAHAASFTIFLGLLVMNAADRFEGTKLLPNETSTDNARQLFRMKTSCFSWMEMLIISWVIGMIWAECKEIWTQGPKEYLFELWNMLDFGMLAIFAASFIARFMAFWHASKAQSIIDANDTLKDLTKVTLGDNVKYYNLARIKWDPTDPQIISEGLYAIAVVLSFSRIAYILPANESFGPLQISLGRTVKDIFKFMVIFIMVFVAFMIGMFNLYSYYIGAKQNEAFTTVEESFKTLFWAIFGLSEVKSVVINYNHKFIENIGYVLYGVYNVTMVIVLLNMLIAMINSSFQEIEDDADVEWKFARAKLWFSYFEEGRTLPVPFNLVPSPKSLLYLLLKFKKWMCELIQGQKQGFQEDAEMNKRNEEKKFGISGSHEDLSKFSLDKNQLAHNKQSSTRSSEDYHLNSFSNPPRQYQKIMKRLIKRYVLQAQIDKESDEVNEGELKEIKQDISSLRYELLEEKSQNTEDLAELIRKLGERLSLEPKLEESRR

As to `Cc1ccccc1OCCn1c(C)nc2ccccc21`, the result in [1], in assay [2], in assay [3], in assay [4], in assay [7] and in assay [8] was inactive. For the same molecule, the outcome in [9], in assay [10], in [11], in [12], in assay [14] and in assay [15] was inactive. In addition, the outcome in [16] was inactive. Also, the inhibition (usually the change of the read-out against control, counted positive when it falls) in assay [5] was 36% (active); in assay [6] it was 57% (active); in assay [13] it was 13.3% (active).

For the molecule `CN1/C(=C\C(=O)C[n+]2ccc3ccccc3c2)C(C)(C)c2ccccc21`, the outcome in [1], in [2], in assay [3], in [4], in [6] and in [7] was inactive. Further, the result in assay [8], in assay [9], in assay [10], in [11], in assay [12] and in assay [13] was inactive. The outcome in [14], in assay [15] and in assay [16] was inactive. The inhibition in assay [5] was 96% (active).

Turning to `CC#CC[N+](C)(C)CCCCCCCCCCCC`, the outcome in assay [1], in [2], in assay [3], in [4], in assay [7] and in assay [8] was inactive. For the same molecule, the result in assay [10], in assay [11], in assay [12], in assay [14], in assay [15] and in [16] was inactive. Besides, the inhibition was 97% (active) in assay [5], 55% (active) in assay [6], 36% (active) in assay [9] and 9.36% (active) in assay [13].

`O=c1c2ccccc2nc(SCc2ccccc2)n1CC1CCCO1` (stereo unspecified): the outcome in [1], in [2], in assay [3], in assay [4], in assay [6] and in assay [7] was inactive. Moreover, the result in assay [8], in assay [9], in [10], in [11], in assay [12] and in [14] was inactive. The outcome in assay [15] and in assay [16] was inactive. Moreover, the inhibition was 54% (active) in assay [5] and 18.9% (active) in assay [13].

With `NC(=O)N/N=C1\c2ccccc2-c2c(C(N)=O)cccc21`, the result in assay [1], in assay [2], in assay [3], in [4], in [7] and in assay [8] was inactive. For the same molecule, the molecule was called inactive in [9], in assay [10], in [11], in assay [12], in [14] and in assay [15]. The result in [16] was inactive. In addition, the values for the inhibition in assay [5], in assay [6] and in [13] were 80% (active), 65% (active) and 38.9% (active), respectively.

Turning to `CN1CCCCc2c1nc1ccccc1c2N` (tested in a mixture with another compound), the result in [1], in [2], in assay [3], in [4], in [7] and in assay [8] was inactive. The molecule was called inactive in assay [10], in assay [11], in assay [12], in assay [14], in assay [15] and in assay [16]. Further, the inhibition in assay [5] was 95% (active); in assay [6] it was 83% (active); in assay [9], 27% (active); in assay [13] it was 12.4% (active).

In the case of `CCOC(=O)c1c(NC(=O)/C=C/C(=O)O)sc(C)c1-c1ccc(C(C)(C)C)cc1`, the result in assay [1], in assay [2], in assay [3], in assay [4], in [5] and in assay [6] was inactive. The outcome in assay [7], in assay [8], in [9], in assay [10], in [11] and in assay [12] was inactive. Besides, the result in assay [14], in assay [15] and in [16] was inactive. In addition, in [13], the inhibition was -6.26% (active).

Regarding `Cc1ccc(C)c2c(N)c3c(nc12)CCCCC3` (tested in a mixture with another compound), the outcome in [1], in assay [2], in [3], in assay [4], in assay [7] and in assay [8] was inactive. Moreover, the result in assay [10], in assay [11], in [12], in assay [14], in [15] and in assay [16] was inactive. The inhibition in assay [5] is 97% (active); in assay [6], 69% (active); in assay [9], 33.5% (active); in assay [13] it was 8.52% (active).

For `COCCn1c(SCc2ccccc2F)nc2ccccc2c1=O`, the result in [1], in assay [2], in [3], in assay [4], in assay [6] and in assay [7] was inactive. Also, the result in assay [8], in [9], in assay [10], in assay [11], in [12] and in assay [14] was inactive. The outcome in assay [15] and in [16] was inactive. For the same molecule, the inhibition in assay [5] is 88% (active); in [13], 20.8% (active).

Consider `COc1cccc2cc(C(N)=O)/c(=N\NC(=O)c3ccccc3)oc12`, for which the outcome in assay [1], in assay [2], in assay [3], in [4], in assay [7] and in assay [8] was inactive. Besides, the outcome in [9], in assay [10], in assay [11], in [12], in assay [14] and in assay [15] was inactive. For the same molecule, the result in assay [16] was inactive. Further, the figures for the inhibition in assay [5], in [6] and in assay [13] were 73% (active), 44% (active) and 40.1% (active), respectively.

For `COc1cc(CNC2CCCC2)cc(Cl)c1OCc1ccc(F)cc1`, the result in assay [1], in assay [2], in [3], in assay [4], in [6] and in [7] was inactive. In addition, the outcome in assay [8], in assay [9], in [10], in [11], in assay [12] and in [14] was inactive. Also, the outcome in assay [15] and in assay [16] was inactive. Besides, the inhibition is 82% (active) in assay [5] and 37.5% (active) in [13].

For the molecule `c1ccc2c(c1)nnn2-c1ncnc2sc3c(c12)CCCC3`, the outcome in assay [1], in assay [2], in [3], in assay [4], in [6] and in [7] was inactive. The outcome in [8], in assay [9], in assay [10], in assay [11], in [12] and in [14] was inactive. Moreover, the outcome in assay [15] and in assay [16] was inactive. Besides, the inhibition in [5] was 71% (active); in assay [13], 21.8% (active).

On to `CCn1nc(C)c(CN2CCCC(CO)(Cc3cccc(Cl)c3)C2)c1C` (stereo unspecified), for which the outcome in assay [1], in [2], in assay [3], in [4], in assay [7] and in assay [8] was inactive. Besides, the outcome in assay [9], in assay [10], in assay [11], in assay [12], in assay [13] and in [14] was inactive. Besides, the outcome in assay [15] and in assay [16] was inactive. Moreover, the inhibition is 90% (active) in assay [5] and 49% (active) in [6].

In the case of `Cc1cc(N2CCCCCC2)nc2ccccc12`, the result in assay [1], in assay [2], in assay [3], in assay [4], in [7] and in assay [8] was inactive. In addition, the result in assay [9], in assay [10], in assay [11], in assay [12], in [14] and in assay [15] was inactive. In addition, in assay [16], the result was inactive. Also, the inhibition was 87% (active) in [5], 55% (active) in assay [6] and 15.6% (active) in [13].

On to `c1ccc(Nc2n[nH]nc2-c2ccccc2)cc1`, for which the result in [1], in [2], in assay [3], in assay [4], in assay [7] and in [8] was inactive. In addition, the molecule was called inactive in [9], in assay [10], in assay [11], in [12], in assay [14] and in [15]. For the same molecule, the outcome in assay [16] was inactive. The inhibition was 96% (active) in assay [5], 60% (active) in assay [6] and 17.4% (active) in assay [13].

For the molecule `O=C1COc2ccc(N3C(=O)C=CC3=O)cc2N1`, the outcome in [1], in assay [2], in assay [3], in assay [4], in assay [6] and in assay [7] was inactive. Besides, the result in [8], in assay [9], in assay [10], in [11], in [12] and in assay [14] was inactive. Also, the result in [15] and in assay [16] was inactive. The values for the inhibition in assay [5] and in assay [13] were 88% (active) and 31.1% (active), respectively.
